Screening data from PubChem BioAssay.
Only some compounds are listed: those with a hit (about 7.6% of all), similar ones and a draw of the others.
KB-3-1 tox = kills parental KB-3-1 adenocarcinoma cells; 400,000 tested, 1.4% active; Potency, µM (titrated, usually from 46.1 µM), most hits filed as cytotoxic; KB-3-1 viability, CellTiter-Glo ATP luminescence, 72 h; also: potency is read from the fitted curve at half-maximal effect; % is scaled to controls: 0 for no effect and ±100 for the full control effect; nearly all actives have a fitted effect of over 60% in size
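Screening of KB-3-1 cells (DMEM, 10% FBS, phenol-red free) ran from lowest to highest compound concentration; after 72 h at 37 °C viability was read luminescently and curves fitted.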
KCNH2 3.1 block = blocks the human KCNH2 3.1 channel isoform | U2OS KCNH2 3.1, thallium flux FluxOr; active compounds read low | activity change, % (tested at about 1.8 µM) | 340,000 tested, 0.95% active;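 active = maximum activity change below -70%; inconclusive = maximum activity change from -70% to -50%; inactive = maximum activity change above -50%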;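 also: thallium influx rate constant from kinetic fluorescence after stimulation buffer; % is scaled to controls: 0 for no effect and ±100 for the full control effect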
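Channel expression came from 3.1 mutant virus (1.77 x 10^8 /mL) applied to suspended U2OS cells for 4 h. Flux was tracked with FluxOr dye plus Red40 quencher, and kinetic rate constants normalized to controls.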
MCF10A rereplic = DNA re-replication induction in MCF 10a cells; MCF 10A DNA re-replication, Hoechst nuclear intensity, 48 h; Potency, µM (top dose mostly 46.1 µM), for the others: at the top dose activity, positive = re-replication, usual class: activators; 350,000 tested, 2.9% active; AID 624296; also: potency is read from the fitted curve at half-maximal effect; % of control where 0% means no effect; nearly all actives have a fitted effect of over 50% in size
hERG WT inh = blocks the wildtype human KCNH2 potassium channel. U2OS, BacMam KCNH2, thallium flux FluxOr; active compounds read low. 340,000 tested, 0.37% active. activity change, % at 1.84 µM. Q12809;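 active = maximum activity change below -70%; inconclusive = maximum activity change between -70% and -50%; inactive = maximum activity change above -50%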; also: % is scaled to controls: 0 for no effect and ±100 for the full control effect
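U2OS cells were transduced with wild-type KCNH2 virus (2.03 x 10^8 / mL) for 4 h at room temperature, then cultured overnight at 37 C. Thallium flux was read with FluxOr dye. Rate constants were normalized to DMSO controls.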
KB-V1 cytotox = kills drug-selected multidrug resistant KB-V1 cells | AID 1347076 | KB-V1 MDR cells viability, CellTiter-Glo, 72 h | Potency, µM (highest dose often 46.1 µM), most hits filed as cytotoxic | 400,000 tested, 3.4% active; also: potency is read from the fitted curve at half-maximal effect; % is scaled to controls: 0 for no effect and ±100 for the full control effect; nearly all actives have a fitted effect of over 60% in size
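Luminescent ATP read-out (CellTiter-Glo, 10 min) measures survival of drug-selected KB-V1 MDR cells after 72 h, 37 degrees C compound exposure. Medium: phenol-red-free DMEM, 10% FBS. Values from fitted concentration-response curves.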
SW480 rerep = inducers of DNA re-replication in SW480 colon cancer cells | SW480 DNA re-replication, Hoechst DNA content imaging, 48 h | 340,000 tested, 1.8% active | AID 624297 | Potency, µM (highest dose often 46.1 µM), without a hit: at the highest dose re-replication activation, usual class: activators; also: potency is read from the fitted curve at half-maximal effect; % of control where 0% means no effect; nearly all actives have a fitted effect of over 55% in size
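DNA re-replication was detected as more nuclei of elevated Hoechst intensity after 48 hr exposure to compound (23 nL pinned per well of 250 cells).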
An asterisk follows results filed as active. Unless noted, calls follow the shape of the dose curve; as a rule, active = well fitted curve in the direction sought with a large enough effect; inconclusive = small, poorly fitted or top-dose-only effect, or another doubt; inactive = no such curve, though single readings can be large; an effect the other way counts as inactive or inconclusive.

For O=C(NCCN1CCC(n2c(=O)[nH]c3ccccc32)CC1)c1cc(F)cc(F)c1 the results were KB-3-1 tox inactive and KB-V1 cytotox inactive.
`CC(=O)NC(c1ccco1)c1cc(Cl)c2cccnc2c1O` (stereo not given) gave KB-3-1 tox inactive and KB-V1 cytotox inactive.
O=C(O)c1ccc(Nc2nc3ccccc3nc2NS(=O)(=O)c2ccc(F)cc2)cc1 was read as KB-3-1 tox inactive, KCNH2 3.1 block -4, MCF10A rereplic 23µM*, hERG WT inh 7, KB-V1 cytotox inactive and SW480 rerep -15%.
For COc1cc(Nc2nc(SCC#N)nc3ccccc23)cc(OC)c1OC the results were KB-3-1 tox inactive, KCNH2 3.1 block -8, MCF10A rereplic -5%, hERG WT inh -8, KB-V1 cytotox 21µM* and SW480 rerep -6%.
Screening CCn1c(=O)cc(C(F)(F)F)[nH]c1=S returned KB-3-1 tox inactive, KCNH2 3.1 block 5, MCF10A rereplic -12%, hERG WT inh 5, KB-V1 cytotox inactive and SW480 rerep 1%.
CCCC(=O)O[C@]1(C(=O)CCl)[C@@H](C)C[C@H]2[C@@H]3CCC4=CC(=O)C=C[C@]4(C)[C@@]3(F)C(=O)C[C@@]21C was read as KB-3-1 tox inactive, KCNH2 3.1 block -29, MCF10A rereplic inconclusive, hERG WT inh 25, KB-V1 cytotox 13µM* and SW480 rerep -3%.
Cc1nc2c(ncn2-c2ccccc2)c(=O)n1NC(=O)CN1CCCCC1 was read as KB-3-1 tox inactive, KCNH2 3.1 block -24, MCF10A rereplic 16%, hERG WT inh 0, KB-V1 cytotox inactive and SW480 rerep -5%.
For O=C(CCCn1c(=O)[nH]c2cc(Cl)ccc2c1=O)NC1CCCCCC1 the results were KB-3-1 tox inactive, KCNH2 3.1 block 20, MCF10A rereplic 0%, hERG WT inh -4, KB-V1 cytotox 21µM* and SW480 rerep -2%.
CC(C)(C)C(=O)OCc1cc(=O)n2nc(C3CCCCC3)sc2n1 was read as KB-3-1 tox inactive and KB-V1 cytotox inactive.
`CCOC(CNC(=O)c1nnc(Cc2cc(OC)c(OC)c(OC)c2)o1)OCC` gave KB-3-1 tox inactive, KCNH2 3.1 block 13, MCF10A rereplic -3%, hERG WT inh -4, KB-V1 cytotox inactive and SW480 rerep -12%.
Screening COC(=O)\C(C(C)=O)=C(/C=C/C=C/C=C/N(C)C)N(C)C returned KB-3-1 tox inactive, KCNH2 3.1 block 11, MCF10A rereplic -1%, hERG WT inh 2, KB-V1 cytotox inactive and SW480 rerep -7%.
`O=C(c1ccc(F)cc1)C1CCN(Cc2cn[nH]c2-c2ccc(F)cc2)CC1` gave KB-3-1 tox inactive, KCNH2 3.1 block -80*, MCF10A rereplic inconclusive, hERG WT inh -22, KB-V1 cytotox inactive and SW480 rerep 0%.
Screening O=C(CSCc1ccc(Cl)cc1)NCc1ccc2c(c1)OCO2 returned KB-3-1 tox inactive, KCNH2 3.1 block 1, MCF10A rereplic 5%, hERG WT inh -10, KB-V1 cytotox inactive and SW480 rerep 9%.
Cc1ccc(C)c(C(=O)COC(=O)c2cc(S(=O)(=O)N3CCOCC3)ccc2F)c1 was read as KB-3-1 tox inactive, KCNH2 3.1 block 2, hERG WT inh -77* and KB-V1 cytotox inactive.
COc1ccc(OC)c(N/C=C/C(=C(C#N)C#N)N(C)C)c1 was read as KB-3-1 tox 16µM*, KCNH2 3.1 block 4, MCF10A rereplic 10%, hERG WT inh 4, KB-V1 cytotox inactive and SW480 rerep 0%.
Screening Cc1ccc(S(=O)(=O)N2CC3(C)CN(S(=O)(=O)c4ccc(C)cc4)CC(C)(C2)C3=O)cc1 returned KB-3-1 tox inactive, KCNH2 3.1 block -14, MCF10A rereplic 6%, hERG WT inh 12, KB-V1 cytotox 0.73µM* and SW480 rerep 7%.
COc1ccc(C(=O)N/N=C/c2cc(Br)ccc2O)cc1OC was read as KB-3-1 tox inconclusive, KCNH2 3.1 block 1, MCF10A rereplic inconclusive, hERG WT inh -6, KB-V1 cytotox 21µM* and SW480 rerep inconclusive.
